Data from the supplement of paper PMC8728848.
This is one part of a sample in which the strongest signals are shown more often than they occur.

How the values were obtained:
Test in all cases: glycan array binding signal (z-score within array); higher = stronger binding
Details in all cases: glycan notation: IUPAC condensed, linker removed
Fuc(a1-2)Gal = target: Fuc(a1-2)Gal
Procedure, shortened: (§1)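 Negative Z-scores can be read as non-binding. The Z-score is calculated within each array and then averaged across arrays of one protein sequence at different concentrations or buffers and across linkers. Arrays, 3228 in all, were curated from the Consortium for Functional Glycomics database and kept only where the protein sequence was available.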

[1] = target: Fuc(a1-2)Gal(b1-3)GlcNAc6S
Procedure, shortened: as §1

[2] = target: Fuc(a1-2)Gal6S(b1-3)GlcNAc
Procedure, shortened: as §1

[3] = target: Fuc(a1-2)[Gal(a1-3)]Gal(b1-3)GlcNAc
Procedure, shortened: as §1

[4] = target: Fuc(a1-2)[Gal(a1-3)]Gal(b1-3)GlcNAc(b1-3)GalNAc
Procedure, shortened: as §1

[5] = target: Fuc(a1-2)[Gal(a1-3)]Gal(b1-4)[Fuc(a1-3)]Glc
Procedure, shortened: as §1

[6] = target: Fuc(a1-2)[GalNAc(a1-3)]Gal(b1-4)GlcNAc(b1-2)Man(a1-3)[GalNAc(a1-3)[Fuc(a1-2)]Gal(b1-4)GlcNAc(b1-2)Man(a1-6)]Man(b1-4)GlcNAc(b1-4)GlcNAc
Procedure, shortened: as §1

[7] = target: Fuc(a1-3)[Gal(b1-4)]GlcNAc(b1-2)Man(a1-3)[Fuc(a1-3)[Gal(b1-4)]GlcNAc(b1-2)Man(a1-6)]Man(b1-4)GlcNAc(b1-4)[Fuc(a1-6)]GlcNAc
Procedure, shortened: as §1

[8] = target: Fuc(a1-3)[Gal3S(b1-4)]Glc6S
Procedure, shortened: as §1

Fuc(a1-4)GlcNAc = target: Fuc(a1-4)GlcNAc
Procedure, shortened: as §1

Gal(a1-4)Gal(b1-4)GlcNAc = target: Gal(a1-4)Gal(b1-4)GlcNAc
Procedure, shortened: as §1

[9] = target: Gal(a1-4)Gal(b1-4)GlcNAc(b1-3)Gal(b1-4)Glc
Procedure, shortened: as §1

[10] = target: Gal(b1-3)GlcNAc(b1-3)Gal(b1-4)GlcNAc(b1-3)Gal(b1-4)GlcNAc(b1-2)[Gal(b1-3)GlcNAc(b1-3)Gal(b1-4)GlcNAc(b1-3)Gal(b1-4)GlcNAc(b1-6)]Man(a1-6)[Gal(b1-3)GlcNAc(b1-3)Gal(b1-4)GlcNAc(b1-3)Gal(b1-4)GlcNAc(b1-2)Man(a1-3)]Man(b1-4)GlcNAc(b1-4)[Fuc(a1-6)]GlcNAc
Procedure, shortened: as §1

[11] = target: Gal(b1-3)GlcNAc(b1-3)Gal(b1-4)[Fuc(a1-3)]GlcNAc(b1-6)[Gal(b1-3)GlcNAc(b1-3)]Gal(b1-4)Glc
Procedure, shortened: as §1

[12] = target: Gal(b1-3)GlcNAc(b1-6)Gal(b1-4)GlcNAc
Procedure, shortened: as §1

[13] = target: Gal(b1-3)[GlcNAc(b1-6)]GalNAc
Procedure, shortened: as §1

[14] = target: Gal(b1-3)[Neu5Ac(a2-6)]GlcNAc(b1-6)Gal(b1-4)Glc
Procedure, shortened: as §1

[15] = target: Gal(b1-4)GlcNAc(b1-2)Man(a1-3)[Gal(b1-4)GlcNAc(b1-2)Man(a1-6)]Man(b1-4)GlcNAc(b1-4)GlcNAc
Procedure, shortened: as §1

[16] = target: Gal(b1-4)GlcNAc(b1-2)Man(a1-6)[GlcNAc(b1-2)Man(a1-3)]Man(b1-4)GlcNAc(b1-4)GlcNAc
Procedure, shortened: as §1

[17] = target: Gal(b1-4)GlcNAc(b1-3)Gal(b1-4)GlcNAc(b1-2)[Gal(b1-4)GlcNAc(b1-3)Gal(b1-4)GlcNAc(b1-6)]Man(a1-6)[Gal(b1-4)GlcNAc(b1-3)Gal(b1-4)GlcNAc(b1-2)Man(a1-3)]Man(b1-4)GlcNAc(b1-4)GlcNAc
Procedure, shortened: as §1

[18] = target: Gal(b1-4)GlcNAc(b1-3)Gal(b1-4)GlcNAc(b1-3)Gal(b1-4)GlcNAc(b1-3)Gal(b1-4)GlcNAc(b1-2)Man(a1-3)[Gal(b1-4)GlcNAc(b1-3)Gal(b1-4)GlcNAc(b1-3)Gal(b1-4)GlcNAc(b1-3)Gal(b1-4)GlcNAc(b1-2)Man(a1-6)]Man(b1-4)GlcNAc(b1-4)GlcNAc
Procedure, shortened: as §1

[19] = target: Gal(b1-4)GlcNAc(b1-3)Gal(b1-4)GlcNAc(b1-3)Gal(b1-4)GlcNAc(b1-3)Gal(b1-4)GlcNAc(b1-2)Man(a1-3)[Gal(b1-4)GlcNAc(b1-3)Gal(b1-4)GlcNAc(b1-3)Gal(b1-4)GlcNAc(b1-3)Gal(b1-4)GlcNAc(b1-2)Man(a1-6)]Man(b1-4)GlcNAc(b1-4)[Fuc(a1-6)]GlcNAc
Procedure, shortened: as §1

[20] = target: Gal3S(b1-3)[Fuc(a1-4)]GlcNAc
Procedure, shortened: as §1

[21] = target: Gal3S(b1-4)[Fuc(a1-3)]GlcNAc6S
Procedure, shortened: as §1

Gal4S(b1-4)GlcNAc = target: Gal4S(b1-4)GlcNAc
Procedure, shortened: as §1

Gal6S(b1-3)GlcNAc6S = target: Gal6S(b1-3)GlcNAc6S
Procedure, shortened: as §1

Gal6S(b1-4)Glc = target: Gal6S(b1-4)Glc
Procedure, shortened: as §1

Gal6S(b1-4)GlcNAc6S = target: Gal6S(b1-4)GlcNAc6S
Procedure, shortened: as §1

GalNAc(b1-3)Gal = target: GalNAc(b1-3)Gal
Procedure, shortened: as §1

[22] = target: GalNAc(b1-3)Gal(a1-6)Gal(b1-4)Glc
Procedure, shortened: as §1

[23] = target: GlcNAc(b1-3)Gal(b1-3)GalNAc
Procedure, shortened: as §1

[24] = target: GlcNAc(b1-3)Gal(b1-4)GlcNAc(b1-3)Gal(b1-4)GlcNAc(b1-2)Man(a1-3)[GlcNAc(b1-3)Gal(b1-4)GlcNAc(b1-3)Gal(b1-4)GlcNAc(b1-2)Man(a1-6)]Man(b1-4)GlcNAc(b1-4)GlcNAc
Procedure, shortened: as §1

[25] = target: GlcNAc(b1-3)Gal(b1-4)GlcNAc(b1-3)Gal(b1-4)GlcNAc(b1-3)Gal(b1-4)GlcNAc(b1-2)Man(a1-3)[GlcNAc(b1-3)Gal(b1-4)GlcNAc(b1-3)Gal(b1-4)GlcNAc(b1-3)Gal(b1-4)GlcNAc(b1-2)Man(a1-6)]Man(b1-4)GlcNAc(b1-4)[Fuc(a1-6)]GlcNAc
Procedure, shortened: as §1

[26] = target: GlcNAc(b1-6)Gal(b1-4)GlcNAc
Procedure, shortened: as §1

Kdn(a2-3)Gal(b1-4)Glc = target: Kdn(a2-3)Gal(b1-4)Glc
Procedure, shortened: as §1

[27] = target: Man(a1-2)Man(a1-3)[Man(a1-2)Man(a1-6)]Man
Procedure, shortened: as §1

[28] = target: Man(a1-2)Man(a1-3)[Man(a1-2)Man(a1-6)]Man(a1-6)[Man(a1-2)Man(a1-2)Man(a1-3)]Man
Procedure, shortened: as §1

[29] = target: Man(a1-2)Man(a1-6)[Man(a1-3)]Man(a1-6)[Man(a1-2)Man(a1-2)Man(a1-3)]Man(b1-4)GlcNAc(b1-4)GlcNAc
Procedure, shortened: as §1

Man(a1-6)Man = target: Man(a1-6)Man
Procedure, shortened: as §1

Neu5Ac(a2-3)Gal(b1-4)Glc = target: Neu5Ac(a2-3)Gal(b1-4)Glc
Procedure, shortened: as §1

[30] = target: Neu5Ac(a2-3)Gal(b1-4)[Fuc(a1-3)]GlcNAc6S
Procedure, shortened: as §1

[31] = target: Neu5Ac(a2-6)Gal(b1-3)GlcNAc(b1-3)[Gal(b1-4)GlcNAc(b1-6)]Gal(b1-4)Glc
Procedure, shortened: as §1

[32] = target: Neu5Ac(a2-6)Gal(b1-4)GlcNAc(b1-3)Gal(b1-4)GlcNAc(b1-3)Gal(b1-4)GlcNAc(b1-2)Man(a1-3)[Neu5Ac(a2-6)Gal(b1-4)GlcNAc(b1-3)Gal(b1-4)GlcNAc(b1-3)Gal(b1-4)GlcNAc(b1-2)Man(a1-6)]GalNAc
Procedure, shortened: as §1

[33] = target: Neu5Ac(a2-8)Neu5Ac(a2-3)Gal(b1-4)Glc
Procedure, shortened: as §1

[34] = target: Neu5Ac(a2-8)Neu5Gc(a2-3)Gal(b1-4)GlcNAc
Procedure, shortened: as §1

[35] = target: Neu5Ac9Ac(a2-3)Gal(b1-4)GlcNAc
Procedure, shortened: as §1

[36] = target: Neu5Gc(a2-3)Gal(b1-4)GlcNAc
Procedure, shortened: as §1

B1: LSECtin (Homo sapiens), Q6UXB4 (protein)
chain: MDTTRYSKWGGSSEEVPGGPWGRWVHWSRRPLFLALAVLVTTVLWAVILSILLSKASTERAALLDGHDLLRTNASKQTAALGALKEEVGDCHSCCSGTQAQLQTTRAELGEAQAKLMEQESALRELRERVTQGLAEAGRGREDVRTELFRALEAVRLQNNSCEPCPTSWLSFEGSCYFFSVPKTTWAAAQDHCADASAHLVIVGGLDEQGFLTRNTRGRGYWLGLRAVRHLGKVQGYQWVDGVSLSFSHWNQGEPNDAWGRENCVMMLHTGLWNDAPCDSEKDGWICEKRHNC
For B1, the “glycan array binding signal (z-score)” value (Fuc(a1-2)Gal) was -0.224, the “glycan array binding signal (z-score)” value [1] was -0.125 and the “glycan array binding signal (z-score)” value [2] was -0.129. The “glycan array binding signal (z-score)” value [3] was -0.157, the “glycan array binding signal (z-score)” value [4] was -0.129 and the “glycan array binding signal (z-score)” value [5] was -0.135. For the same binder, the “glycan array binding signal (z-score)” value [6] was 2.77, the “glycan array binding signal (z-score)” value [7] was -0.124 and the “glycan array binding signal (z-score)” value [8] was 4.05. The “glycan array binding signal (z-score)” value (Fuc(a1-4)GlcNAc) was -0.206, the “glycan array binding signal (z-score)” value (Gal(a1-4)Gal(b1-4)GlcNAc) was 0.114 and the “glycan array binding signal (z-score)” value [9] was -0.084. The “glycan array binding signal (z-score)” value [10] was -0.127, the “glycan array binding signal (z-score)” value [11] was -0.13 and the “glycan array binding signal (z-score)” value [12] was -0.137. The “glycan array binding signal (z-score)” value [13] was 0.004, the “glycan array binding signal (z-score)” value [14] was -0.085 and the “glycan array binding signal (z-score)” value [15] was -0.21. For the same binder, the “glycan array binding signal (z-score)” value [16] was 5.9, the “glycan array binding signal (z-score)” value [17] was -0.139 and the “glycan array binding signal (z-score)” value [18] was -0.133. The “glycan array binding signal (z-score)” value [19] was -0.123, the “glycan array binding signal (z-score)” value [20] was -0.158 and the “glycan array binding signal (z-score)” value [21] was -0.133. For the same binder, the “glycan array binding signal (z-score)” value (Gal4S(b1-4)GlcNAc) was -0.143, the “glycan array binding signal (z-score)” value (Gal6S(b1-3)GlcNAc6S) was -0.136 and the “glycan array binding signal (z-score)” value (Gal6S(b1-4)Glc) was -0.141. For the same binder, the “glycan array binding signal (z-score)” value (Gal6S(b1-4)GlcNAc6S) was -0.109, the “glycan array binding signal (z-score)” value (GalNAc(b1-3)Gal) was -0.182 and the “glycan array binding signal (z-score)” value [22] was -0.134.

B2: Si Bti9 1b-HA (Solanum lycopersicum) (protein)
chain: MFESRPRSVLSLGVFVILVYLSSVPLPVNSQCNRGCDLALASFYVWRGSNLTLISEMFSTSIADIVSYNNRDNIPNQDSVIAGTRINIPFRCDCLNDGEVLGHAFPYRVKSGDTYDLVARNYSDLTTAQWMMKFNSYPENNIPNTVNLSVVVNCSCGNSDVSKDFGLFVTYPVRAEDNLTSVASAANVSEDIIRRYNPAAVSILDIGQGIIYIPGRDRNGNFPPLPTSTDGLSGGAKAPLFFNPAFLYKVVELKLAGRSRTSGYPYDVPDYAGYPYDVPDYALEVLFQ
For B2, the “glycan array binding signal (z-score)” value [23] was -0.271, the “glycan array binding signal (z-score)” value [24] was 2.7 and the “glycan array binding signal (z-score)” value [25] was 0.086. For the same binder, the “glycan array binding signal (z-score)” value [26] was -0.32, the “glycan array binding signal (z-score)” value (Kdn(a2-3)Gal(b1-4)Glc) was -0.287 and the “glycan array binding signal (z-score)” value [27] was -0.589. The “glycan array binding signal (z-score)” value [28] was -0.638, the “glycan array binding signal (z-score)” value [29] was -0.201 and the “glycan array binding signal (z-score)” value (Man(a1-6)Man) was 7.42. The “glycan array binding signal (z-score)” value (Neu5Ac(a2-3)Gal(b1-4)Glc) was 0.009, the “glycan array binding signal (z-score)” value [30] was -0.438 and the “glycan array binding signal (z-score)” value [31] was -0.236. The “glycan array binding signal (z-score)” value [32] was 2.19, the “glycan array binding signal (z-score)” value [33] was 0.02 and the “glycan array binding signal (z-score)” value [34] was -0.539. For the same binder, the “glycan array binding signal (z-score)” value [35] was -0.425 and the “glycan array binding signal (z-score)” value [36] was -0.219.
